The record followed here is PubChem BioAssay (NCATS).

The target in test [1] is Protein phosphatase 1D (Homo sapiens) (UniProt O15297). Kind of test: RapidFire Mass Spectrometry qHTS Assay for Modulators of WT P53-Induced Phosphatase 1 (WIP1) (AID 1347424; active means well fitted curve in the direction sought with a large enough effect; an effect the other way counts as inactive or inconclusive; further: series mostly up to about 63 µM). The method in brief:
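RapidFire MS readout of dephosphorylated VEPPL-S-QETFS product, with 1 uM isotope-labelled peptide standard. Reaction: 10 nM WIP1, 2 uM phosphopeptide substrate, 5 min, room temperature, after 1 h compound preincubation; stopped with 0.5% formic acid.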
Background: qHTS replaces the single test concentration by a dilution series.

The target is the same in test [2]. Kind of test: Rhodamine-PBP qHTS Assay for Modulators of WT P53-Induced Phosphatase 1 (WIP1) (AID 1347425; active means well fitted curve in the direction sought with a large enough effect; an effect the other way counts as inactive or inconclusive). The method in brief:
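WIP1 (5 nM final) was preincubated with compound for 1 hour at room temperature. It then dephosphorylated 10 uM VEPPL-pS-QETFS peptide in Tris-HCl pH 7.5 with 30 mM MgCl2. Released Pi was detected by 10 uM Rh-PBP fluorescence (ex 525/em 598 nm) read at 1-min intervals for 11 min, as delta f1 - f0.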

Test [3] in a line: Primary qHTS for inhibitors of La Crosse Virus (LACV) - induced cell death in SH-SY5Y cells (AID 1508616; active means well fitted curve in the direction sought with a large enough effect; an effect the other way counts as inactive or inconclusive;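 further: top concentration of the series differs between compounds; higher means more rescue of cells from virus-induced death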). The method in brief:
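Screening measures cell viability in LACV-infected SH-SY5Y cultures. Compound was added before virus (0.01 MOI), and ATP was detected by luminescence 6 days later.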

Test [4] deals with Calcium and integrin-binding protein 1 (Homo sapiens) (UniProt Q99828). Kind of test: Primary qHTS for Identification of Calcium Integrin Binding Protein 1 (CIB1) Competitor (AID 1508620; active means well fitted curve in the direction sought with a large enough effect; an effect the other way counts as inactive or inconclusive;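 further: GST tagged CIB1 binding a fluorescein labelled alphaIIb integrin peptide tracer; top concentration of the series differs between compounds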). Summed up:
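Fluorescence polarization competition: GST-tagged CIB1 (1 uM final) preincubated with compound 15 min at room temperature, then FITC-labelled alphaIIb peptide (100 nM final) added. After 15 min at room temperature, polarization read at Ex 480/Em 540.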

Test [5] is described as follows: A High-Content qHTS Against Drug Library for the Identification of Small Molecules that Inhibit DYT1 Early Onset Primary Dystonia-Associated Cell Pathology (AID 1645839). Further: series mostly up to about 46 µM. The method in brief:
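Cells were seeded and left for 24 h, then dosed with compound alongside tetracycline induction of mutant EGFP-TorsinA. They were incubated for 48 h, fixed in 4% paraformaldehyde, permeabilized and imaged for mislocalization (%pathology) and cell count.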

The target in test [6] is Cytochrome P450 2D6 (Homo sapiens) (UniProt P10635). Kind of test: Cytochrome P450 family 2 subfamily D member 6 (CYP2D6) small molecule antagonists: luciferase biochemical (cell-free) qHTS assay (AID 1645840; active means well fitted curve in the direction sought with a large enough effect in the repeat runs; an effect the other way counts as inactive or inconclusive; further: series mostly up to about 57 µM; nearly all actives have a fitted effect of over 55% in size). The method in brief: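 P450-Glo CYP2D6 system: proluciferin substrate converted by enzyme to luciferin, read by luminescence proportional to activity. Enzyme-substrate mix with compound 10 min at room temperature, then NADPH regeneration 1 h before detection reagent.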
Cytochrome P450 2D6 (Homo sapiens), sequence (P10635 whole entry, looked up): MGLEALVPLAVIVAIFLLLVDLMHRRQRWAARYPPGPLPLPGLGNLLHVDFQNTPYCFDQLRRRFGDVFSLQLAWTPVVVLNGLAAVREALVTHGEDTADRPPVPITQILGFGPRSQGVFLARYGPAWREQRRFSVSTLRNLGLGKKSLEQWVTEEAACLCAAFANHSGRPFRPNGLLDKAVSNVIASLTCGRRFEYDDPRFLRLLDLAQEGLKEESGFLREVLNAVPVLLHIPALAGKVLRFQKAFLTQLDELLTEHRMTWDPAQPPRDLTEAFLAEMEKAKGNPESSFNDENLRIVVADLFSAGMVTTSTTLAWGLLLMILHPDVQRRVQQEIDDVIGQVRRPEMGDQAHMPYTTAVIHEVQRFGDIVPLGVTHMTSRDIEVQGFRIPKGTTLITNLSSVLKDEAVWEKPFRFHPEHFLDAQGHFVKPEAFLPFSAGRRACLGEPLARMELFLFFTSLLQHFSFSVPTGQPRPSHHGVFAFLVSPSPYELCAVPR

Test [7] is described as follows: Primary qHTS for inhibitors of SARS-S pseudo-typed particle cell entry (AID 1479145). Further: nearly all actives have a fitted effect of over 45% in size. Further: potency means the concentration at half of the fitted maximal effect.
A short description of test [8]: Primary qHTS for Huh7 cytotoxicity: counterscreen for inhibitors of MERS-S pseudotyped particle cell entry (AID 1479147). Further: potency means the concentration at half of the fitted maximal effect.
Test [9] can be described thus: Primary qHTS for inhibitors of MERS-S pseudo-typed particle cell entry (AID 1479149). Further: nearly all actives have a fitted effect of over 60% in size. Further: potency means the concentration at half of the fitted maximal effect.
Test [10] in a line: Primary qHTS for Vero E6 cytotoxicity: counterscreen for inhibitors of SARS-S pseudo-typed particle cell entry (AID 1479150).
Test [11] can be described thus: Validation qHTS assay for inhibitors of Activation Induced Cytidine Deaminase (AID): UDG Counterscreen signal (AID 1347427; active means well fitted curve in the direction sought with a large enough effect; an effect the other way counts as inactive or inconclusive). Summed up: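 Fluorescence at 560 nm excitation, 665 nm emission reports UDG signal after 250 mM NaOH (2x) addition and 30 min. Enzymes (AID 1 uM, UDG 2 U/mL, at 4/3x) preincubated 10 min with compound, then 4 h with 4x 250 nM DJC20/DJC23 substrate at room temperature.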

In test [12] the target is Single-stranded DNA cytosine deaminase (Homo sapiens) (UniProt Q9GZX7). Kind of test: Validation qHTS assay for inhibitors of Activation Induced Cytidine Deaminase (AID): AID signal (AID 1347429; active means well fitted curve in the direction sought with a large enough effect; an effect the other way counts as inactive or inconclusive). The method in brief: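 Compounds (up to 114 uM final) are tested against AID plus UDG using DJC20/DJC23 FRET substrate. Reactions incubate 4 hr at room temperature, receive NaOH for 30 min, and are read at Ex 540/Em 590 nm.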
Single-stranded DNA cytosine deaminase (Homo sapiens), sequence (Q9GZX7 whole entry, looked up): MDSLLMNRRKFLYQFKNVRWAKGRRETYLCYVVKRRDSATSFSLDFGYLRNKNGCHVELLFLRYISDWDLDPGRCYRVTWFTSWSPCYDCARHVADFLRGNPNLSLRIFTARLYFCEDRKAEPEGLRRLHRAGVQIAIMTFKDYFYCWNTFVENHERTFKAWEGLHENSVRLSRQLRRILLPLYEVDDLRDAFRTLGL

For test [13], the target named is Calcium and integrin-binding protein 1 (Homo sapiens) (UniProt Q99828). Kind of test: Validation qHTS for Identification of Calcium Integrin Binding protein 1 (CIB1) Competitor (AID 1508618; active means well fitted curve in the direction sought with a large enough effect; an effect the other way counts as inactive or inconclusive). Summed up:
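Fluorescence polarization with 1 uM CIB1-GST and 100 nM FITC-alphaIIb peptide in HEPES pH 7.4, NaCl, 5 mM CaCl2, Tween20. Compounds at up to 114 uM final, preincubated with protein 15 min; read after 15 min more at RT.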

Test [14] in a line: Primary qHTS for small molecule stabilizers of the endoplasmic reticulum resident proteome: Secreted ER Calcium Modulated Protein (SERCaMP) assay (AID 1508630; active means well fitted curve in the direction sought with a large enough effect; an effect the other way counts as inactive or inconclusive). The method in brief: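 The SH-SY5Y reporter protocol was run at 3 concentrations up to 38.3 uM (primary) or 11 concentrations (follow-up): 16 h compound, 100 nM thapsigargin for 4 h, then extracellular luciferase luminescence.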

A number with no mark means an inactive call. Records with an inconclusive call do not appear. Active and inactive are the calls of the source. Unless noted, the call rests on the fitted dose curve.

Calcium and integrin-binding protein 1 (Homo sapiens), sequence (Q99828 whole entry, looked up): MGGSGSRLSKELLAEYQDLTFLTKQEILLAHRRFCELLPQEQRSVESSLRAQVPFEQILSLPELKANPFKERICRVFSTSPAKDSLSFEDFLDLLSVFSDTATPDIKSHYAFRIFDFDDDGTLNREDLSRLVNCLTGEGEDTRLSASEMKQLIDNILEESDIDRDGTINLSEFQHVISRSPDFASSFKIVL
Protein phosphatase 1D (Homo sapiens), sequence (O15297 whole entry, looked up): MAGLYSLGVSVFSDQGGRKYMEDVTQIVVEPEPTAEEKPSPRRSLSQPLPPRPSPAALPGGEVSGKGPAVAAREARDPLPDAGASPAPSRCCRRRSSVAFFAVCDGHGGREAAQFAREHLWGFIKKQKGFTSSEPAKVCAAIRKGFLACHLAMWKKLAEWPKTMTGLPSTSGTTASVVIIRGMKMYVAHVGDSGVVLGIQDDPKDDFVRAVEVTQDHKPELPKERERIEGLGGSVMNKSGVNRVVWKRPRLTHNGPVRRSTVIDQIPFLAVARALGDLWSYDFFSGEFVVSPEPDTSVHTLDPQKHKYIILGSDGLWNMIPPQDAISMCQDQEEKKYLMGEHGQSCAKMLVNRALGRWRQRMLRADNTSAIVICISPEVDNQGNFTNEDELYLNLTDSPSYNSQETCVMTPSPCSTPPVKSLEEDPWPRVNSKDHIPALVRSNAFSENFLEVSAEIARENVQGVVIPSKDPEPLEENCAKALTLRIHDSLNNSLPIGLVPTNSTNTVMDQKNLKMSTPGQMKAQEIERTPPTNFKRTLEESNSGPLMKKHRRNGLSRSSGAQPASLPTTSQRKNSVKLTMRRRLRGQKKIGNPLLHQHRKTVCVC

Consider `CCNc1nc(Cl)nc(NCC)n1`, for which the Potency entry in test [1], in test [4] and in test [6] was “inactive” throughout. Also, the outcome in test [2], in test [3] and in test [5] was inactive.

Take `Nc1ccc(N)cc1`: the Potency result in test [1] and in test [4] was “inactive” each time. The compound was called inactive in [3].

Take `NC(=O)CCCCC1CCSS1` (configuration not stated): the Potency result in test [7], in test [8], in test [9] and in [10] was “inactive” each time.

For `CCCCCCCCCCCCCCCC[n+]1ccccc1`, the results for the Potency in test [7], in test [8] and in test [9] were 3.16 µM (active), 11.2 µM (active) and 7.08 µM (active), respectively.

For the compound `CC(=O)Oc1c(C)c(C)c2c(c1C)CC[C@@](C)(CCC[C@H](C)CCC[C@H](C)CCCC(C)C)O2`, the Potency entry in test [7], in test [8], in test [9] and in test [10] was “inactive” throughout.

Take `O=C(O)c1nn(Cc2ccc(Cl)cc2Cl)c2ccccc12`: the compound was classed as inactive in test [11], in test [12], in [3], in test [13], in test [14] and in test [5]. Also, the Potency result in test [4] and in test [6] was “inactive” each time.

`O=C(O)CCNC(=O)c1ccccc1`: the Potency entry in test [7], in test [8], in test [9] and in test [10] was “inactive” throughout.

Turning to `O=C(N[C@@H]1N=C(c2ccccc2F)c2cccc3c2N(CC3)C1=O)c1cc2ccccc2[nH]1`, the call in test [2] and in test [3] was inactive. The Potency entry in test [4] and in test [6] was “inactive” each time.

`C/C=C/c1ccc(O)c(OC)c1`: the Potency entry in test [7], in test [8], in [9] and in test [10] was “inactive” throughout.

Consider `O=C(O)CCC(=O)OC[C@@H](NC(=O)C(Cl)Cl)[C@H](O)c1ccc([N+](=O)[O-])cc1`, for which the Potency result in test [7], in test [8], in test [9] and in [10] was “inactive” each time.

`CNC(=O)c1c(I)c(NC(=O)CCCCC(=O)Nc2c(I)c(C(=O)O)c(I)c(C(=O)NC)c2I)c(I)c(C(=O)O)c1I`: the Potency result in test [7], in test [8], in [9] and in test [10] was “inactive” each time.

Take `CCCCCCCCCCCCCCCCCCNC(=O)OC1CCN(C(=O)OC[C@H](COC(=O)N(Cc2cccc[n+]2CC)C(=O)c2ccccc2OC)OC)CC1`: in test [7], the Potency was 25.1 µM (active). Also, the Potency result in [8] is “inactive”.

For the compound `CC(C(=O)O)c1ccc(CC2CCCC2=O)cc1` (configuration not stated), the Potency entry in test [7], in test [8], in test [9] and in test [10] was “inactive” throughout.

On to `CCCc1nc(C)c2c(=O)[nH]c(-c3cc(S(=O)(=O)N4CCN(CC)CC4)ccc3OCC)nn12`, for which the Potency entry in test [7], in test [8], in [9] and in [10] was “inactive” in each case.

As to `NS(=O)(=O)c1cc2c(cc1Cl)NC(CSCc1ccccc1)=NS2(=O)=O`, the Potency entry in [7], in test [8], in test [9] and in [10] was “inactive” each time.

Turning to `[O-][n+]1ccccc1SSc1cccc[n+]1[O-]`, the Potency result in test [7] was “inactive”.

Take `CCOC(=O)c1ccc(C#Cc2ccc3c(c2)C(C)(C)CCS3)nc1`: the Potency entry in test [7], in [8], in test [9] and in test [10] was “inactive” each time.

In the case of `COc1ccc2c(C(=O)c3ccc(Cl)cc3)c(C)n(CC(=O)O)c2c1`, the compound was classed as inactive in test [2], in test [3], in test [14] and in test [5]. Further, the Potency result in [4] and in test [6] was “inactive” each time.

As for `CCN(CC)C(=O)N1CCN(C)CC1`, the Potency result in test [7], in test [8], in [9] and in [10] was “inactive” throughout.

Regarding `C[C@@]12C(=O)OC(=O)[C@]1(C)C1CCC2O1`, the Potency in test [7] was 14.1 µM (active); in test [8], 22.4 µM (active).

As to `CC(C)C[C@@H](N)C(=O)O`, the Potency result in test [7], in [8], in [9] and in [10] was “inactive” each time.

Consider `C[C@H]1O[C@@H](O[C@H]2CC[C@@]3(C)[C@H](CC[C@@H]4[C@@H]3C[C@@H](O)[C@]3(C)[C@@H](C5=CC(=O)OC5)CC[C@]43O)C2)C[C@H](O)[C@@H]1O[C@H]1C[C@H](O)[C@H](O[C@H]2C[C@H](O)[C@H](O[C@@H]3O[C@H](CO)[C@@H](O)[C@H](O)[C@H]3O)[C@@H](C)O2)[C@@H](C)O1`, for which the Potency was 0.891 µM (active) in test [7] and 1 µM (active) in test [8]. The Potency entry in test [9] was “inactive”.

Take `c1ccc2nc(N3CCNCC3)ccc2c1`: the compound was classed as inactive in test [2] and in test [5]. For the same compound, the Potency entry in test [4] and in [6] was “inactive” throughout.

`Cc1cccc(C)c1NC(=O)C(C)N` (configuration not stated): the Potency result in test [7], in test [8], in test [9] and in test [10] was “inactive” throughout.

Turning to `Oc1c(Cl)cc(Cl)c2cccnc12`, the Potency result in test [7] is “inactive”.

As for `C=CC[N+]1([C@H]2C[C@H]3[C@@H]4CC[C@H]5C[C@H](OC(C)=O)[C@@H](N6CCCCC6)C[C@]5(C)[C@H]4CC[C@]3(C)[C@H]2OC(=O)CC)CCCCC1`, the Potency result in [7], in test [8], in test [9] and in test [10] was “inactive” each time.

Regarding `CCCCCCCCCCCCCCCC[N+](C)(C)Cc1ccccc1`, in test [7], the Potency was 7.94 µM (active). The Potency result in [8] was “inactive”.

For the compound `C[C@@H](O)[C@H](N)C(=O)O`, the Potency entry in [7], in test [8], in test [9] and in test [10] was “inactive” throughout.

For the compound `CC(C)C(=O)OCc1cccc(OC(=O)[C@@H]2N3C(=O)[C@@H](NC(=O)Cc4ccccc4)[C@H]3SC2(C)C)c1`, the Potency result in test [7], in test [8], in test [9] and in test [10] was “inactive” throughout.

With `COC(=O)Nc1nc2ccc(S(=O)c3ccccc3)cc2[nH]1` (configuration not stated), the Potency entry in test [7], in test [8] and in test [9] was “inactive” each time.

As for `CC(=O)Oc1ccc2c(c1)CC[C@@H]1[C@@H]2CC[C@]2(C)[C@@H](O)CC[C@@H]12`, the Potency result in test [7], in [8], in test [9] and in test [10] was “inactive” each time.

With `CN1C(=O)[C@@H](NC(=O)c2cc3ccccc3[nH]2)N=C(c2ccccc2)c2ccccc21`, the result in test [2] and in [3] was inactive. The Potency entry in [4] and in test [6] was “inactive” throughout.

With `CN(CCCN1c2ccccc2CCc2ccccc21)CC(=O)c1ccc(Cl)cc1`, the Potency result in test [7], in test [8], in test [9] and in [10] was “inactive” in each case.

Turning to `O=C(O)CCC(=O)c1ccc(-c2ccccc2)cc1`, the Potency entry in [7], in [8], in test [9] and in [10] was “inactive” in each case.

`N[C@@H](CSCCCO)C(=O)O`: the Potency result in test [7], in [8], in [9] and in test [10] was “inactive” in each case.
